Drawing on PubChem BioAssay, this text covers fold change, cell count and z-score for 23 compounds.

Assay [1] in a line: viability loss with induced miR-34 in A549 – imaging, A549 dox-inducible miR-34, nuclei and caspase counts, primary screen (AID 1347080). Further: test concentration not given here. As to conditions: A549 miR-34 inducible, Hoechst nuclei count, 48 h.
Assay [2] can be described thus: MELAS cybrid and Rieske KO viability enhancers – cell-based, MELAS cybrids, Rieske KO mouse fibroblasts, CellTiter-Glo, primary screen (AID 1508586;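 active means mean z-score across replicates of 1.96 or higher in either the MELAS or the Rieske mutant cell line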;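 further: test concentration not given here; z relative to plate mean and SD of compound and empty wells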). Conditions: low glucose. (In ATP-based viability assays light output follows the ATP content of the culture.)
Assay [3] is described as follows: galactose survival enhancers in mitochondrial complex I cybrids – cell-based, galactose medium, ATP luminescence, primary screen (AID 1645843;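 active means z-score of at least 1.8 in each of two replicates, scored against plate mean and spread of sample wells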;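 further: positive z means more ATP and so rescue of galactose-driven cybrid death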). Conditions: complex I mutant cybrid cells, 72 h, stronger effect = higher value.
The mark [4] stands for this setting: stronger effect = lower value, cell number ratio, induced over uninduced.
Where [5] appears, read: measured here: relative caspase fold change +Dox/-Dox.
Where [6] appears, read: measured here: total cells with miR-34 induction, stronger effect = lower value.
Setting [7] is: measured here: total cells without miR-34 induction.
Where [8] appears, read: MELAS cybrid survival, CellTiter-Glo 48 h, stronger effect = higher value.
The mark [9] stands for this setting: Rieske KO mouse fibroblast survival, CellTiter-Glo 72 h.

Activity calls are given as the source filed them.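 How the source made its calls, unless noted: active means compounds whose cell count with miR-34 switched on is under 0.7 times the count with it off; inactive means the rest.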

As to `CCn1c2ccccc2c2cc(CNC)ccc21`, the fold change is 0.848 (inactive) in assay [1] (setting [4]) and 0.773 in assay [1] (setting [5]). Besides, the cell count in assay [1] (setting [6]) was 7330; in assay [1] (setting [7]) it was 8640. The z-score in assay [2] (setting [8]) is 0.644 (inactive); in assay [2] (setting [9]) it was -0.0619; in assay [3], -0.915 (inactive).

Take `Cn1nc(NC(=O)Cn2ccc(-c3ccco3)n2)c2ccccc21`: the fold change was 0.861 (inactive) in assay [1] (setting [4]) and 2.39 in assay [1] (setting [5]). In addition, the cell count in assay [1] (setting [6]) was determined as 7120; in assay [1] (setting [7]), 8270. For the same compound, the z-score in assay [2] (setting [8]) is 1.07 (inactive); in assay [2] (setting [9]), 0.074; in assay [3], 0.205 (inactive).

`COc1ccc2nc(Cn3cnc4cc(F)ccc4c3=O)[nH]c2c1`: the fold change in assay [1] (setting [4]) is 0.891 (inactive); in assay [1] (setting [5]), 1.56. In addition, the cell count in assay [1] (setting [6]) came to 7880; in assay [1] (setting [7]) it was 8840. Further, the z-score in assay [2] (setting [8]) is -0.0496 (inactive); in assay [2] (setting [9]) it was -0.0588; in assay [3] it was -0.39 (inactive).

`O=C(Nc1ccccc1)c1ccn[nH]1`: the results for the fold change in assay [1] (setting [4]) and in assay [1] (setting [5]) were 0.856 (inactive) and 0.232, respectively. In addition, the figures for the cell count in assay [1] (setting [6]) and in assay [1] (setting [7]) were 7620 and 8910, respectively. The values for the z-score in assay [2] (setting [8]), in assay [2] (setting [9]) and in assay [3] were -0.292 (inactive), 0.207 and 0.49 (inactive), respectively.

Regarding `O=C(O)CN(CCO)CCO`, the fold change in assay [1] (setting [4]) was 0.873 (inactive); in assay [1] (setting [5]) it was 0.542. For the same compound, the cell count in assay [1] (setting [6]) turned out to be 8460; in assay [1] (setting [7]) it was 9690. The z-score is -0.0565 (inactive) in assay [2] (setting [8]), -0.265 in assay [2] (setting [9]) and 0.37 (inactive) in assay [3].

For `O=C(O)c1cccnc1Nc1ccc(Cl)cc1`, the fold change in assay [1] (setting [4]) was 1.17 (inactive); in assay [1] (setting [5]) it was 0.619. The results for the cell count in assay [1] (setting [6]) and in assay [1] (setting [7]) were 5660 and 4840, respectively. For the same compound, the z-score in assay [2] (setting [8]) is -0.775 (inactive); in assay [2] (setting [9]), -0.287; in assay [3], 0.845 (inactive).

Consider `Cc1nsc(NC(=O)NCc2ccccc2-n2ccnc2C)n1`, for which the fold change in assay [1] (setting [4]) was 0.866 (inactive); in assay [1] (setting [5]), 1.23. Also, the cell count in assay [1] (setting [6]) worked out at 9020; in assay [1] (setting [7]) it was 10400. The z-score in assay [2] (setting [8]) is 0.0398 (inactive); in assay [2] (setting [9]), -0.281; in assay [3], -0.575 (inactive).

Regarding `O=C1CN(c2ccc(C(F)(F)F)cn2)CCN1Cc1ccc2c(c1)OCO2`, the fold change in assay [1] (setting [4]) is 0.887 (inactive); in assay [1] (setting [5]) it was 1.52. The cell count in assay [1] (setting [6]) amounted to 8410; in assay [1] (setting [7]), 9480. Besides, the z-score is 0.169 (inactive) in assay [2] (setting [8]), -0.106 in assay [2] (setting [9]) and 2.96 (active) in assay [3].

As to `Nc1cccc(-c2cccc(OCc3ccccc3)c2)n1`, the fold change in assay [1] (setting [4]) was 0.803 (inactive); in assay [1] (setting [5]), 1.74. Also, the cell count in assay [1] (setting [6]) is 7230; in assay [1] (setting [7]), 9010. For the same compound, the values for the z-score in assay [2] (setting [8]), in assay [2] (setting [9]) and in assay [3] were -0.19 (inactive), -0.156 and -0.555 (inactive), respectively.

With `NC1=NC(=O)C(=Cc2ccc(-c3ccc(C(=O)O)cc3)o2)S1`, the fold change was 0.91 (inactive) in assay [1] (setting [4]) and 0.479 in assay [1] (setting [5]). Also, the cell count came out at 8530 in assay [1] (setting [6]) and 9370 in assay [1] (setting [7]). The z-score was 0.721 (inactive) in assay [2] (setting [8]), -0.231 in assay [2] (setting [9]) and 0.485 (inactive) in assay [3].

Turning to `COc1cccc2c(=O)n(Cc3ccc4nonc4c3)cnc12`, the fold change is 0.912 (inactive) in assay [1] (setting [4]) and 1.93 in assay [1] (setting [5]). The cell count was 8180 in assay [1] (setting [6]) and 8980 in assay [1] (setting [7]). Besides, the z-score in assay [2] (setting [8]) was 0.215 (inactive); in assay [2] (setting [9]), -0.341; in assay [3], -0.545 (inactive).

Regarding `O=c1cc(-c2ccncc2)nc(-c2cccc(CN3CCCC(CO)C3)c2)[nH]1` (stereo unspecified), the fold change in assay [1] (setting [4]) is 0.934 (inactive); in assay [1] (setting [5]), 0.922. The cell count in assay [1] (setting [6]) was 8470; in assay [1] (setting [7]), 9070. The z-score in assay [2] (setting [8]) is -0.423 (inactive); in assay [2] (setting [9]) it was 0.0738; in assay [3] it was 0.08 (inactive).

With `CCSCCNc1nccc(-c2cn(C)nc2C)n1`, the figures for the fold change in assay [1] (setting [4]) and in assay [1] (setting [5]) were 0.861 (inactive) and 2.06, respectively. The cell count in assay [1] (setting [6]) was 8420; in assay [1] (setting [7]), 9770. The z-score is -0.242 (inactive) in assay [2] (setting [8]), 0.458 in assay [2] (setting [9]) and -0.585 (inactive) in assay [3].

For `Cc1nn(C)c(C)c1-c1ccnc(NCCc2nc3ccc(Cl)cc3[nH]2)n1`, the fold change in assay [1] (setting [4]) was 0.924 (inactive); in assay [1] (setting [5]) it was 3.32. Also, the cell count in assay [1] (setting [6]) came to 1430; in assay [1] (setting [7]), 1550. Besides, the z-score in assay [2] (setting [8]) is -0.908 (inactive); in assay [2] (setting [9]), 0.453; in assay [3], -0.38 (inactive).

For `CCn1ncc2[nH]c(-c3cnn(C)c3-c3ccccc3)nc21`, the fold change was 0.88 (inactive) in assay [1] (setting [4]) and 1.89 in assay [1] (setting [5]). Also, the cell count in assay [1] (setting [6]) turned out to be 8480; in assay [1] (setting [7]), 9640. The z-score was -0.346 (inactive) in assay [2] (setting [8]), -0.221 in assay [2] (setting [9]) and -0.49 (inactive) in assay [3].

With `COc1ccc2c(c1)CCN(C(=O)Nc1n[nH]c(-c3ccccc3F)n1)C2`, the fold change in assay [1] (setting [4]) was 0.904 (inactive); in assay [1] (setting [5]), 0.695. The cell count in assay [1] (setting [6]) turned out to be 7710; in assay [1] (setting [7]), 8530. Also, the z-score in assay [2] (setting [8]) is -0.521; in assay [2] (setting [9]), 3.73; in assay [3] it was 0.16 (inactive).

For the compound `O=C(c1cccc2nccnc12)N1CCc2[nH]nc(COc3ccccc3)c2C1`, the fold change is 0.845 (inactive) in assay [1] (setting [4]) and 1.54 in assay [1] (setting [5]). Also, the values for the cell count in assay [1] (setting [6]) and in assay [1] (setting [7]) were 8640 and 10200, respectively. In addition, the z-score in assay [2] (setting [8]) was -0.113 (inactive); in assay [2] (setting [9]) it was -0.39; in assay [3] it was -0.45 (inactive).

For `Cc1ccc2c(c1)N(Cc1nc(C(C)(C)C)no1)C(=O)CO2`, the results for the fold change in assay [1] (setting [4]) and in assay [1] (setting [5]) were 1.19 (inactive) and 0.578, respectively. Besides, the cell count in assay [1] (setting [6]) was found to be 6310; in assay [1] (setting [7]) it was 5280. Moreover, the z-score in assay [2] (setting [8]) was -0.543 (inactive); in assay [2] (setting [9]), -0.423; in assay [3], -0.52 (inactive).

For `O=C(O)c1cnn(-c2ccccc2)c1`, the fold change in assay [1] (setting [4]) was 0.883 (inactive); in assay [1] (setting [5]) it was 0.82. In addition, the cell count in assay [1] (setting [6]) was found to be 8690; in assay [1] (setting [7]), 9840. In addition, the values for the z-score in assay [2] (setting [8]), in assay [2] (setting [9]) and in assay [3] were -0.738 (inactive), 0.631 and 1.16 (inactive), respectively.

Regarding `Cc1cc(-c2cccc3cccnc23)nc(N)n1`, the fold change in assay [1] (setting [4]) was 0.914 (inactive); in assay [1] (setting [5]) it was 1.55. In addition, the cell count in assay [1] (setting [6]) was found to be 9030; in assay [1] (setting [7]) it was 9880. Further, the results for the z-score in assay [2] (setting [8]), in assay [2] (setting [9]) and in assay [3] were -0.012 (inactive), -0.264 and -0.525 (inactive), respectively.

For `CN(CCn1cccn1)Cc1ccc(-c2nc(-c3cccnc3)cc(=O)[nH]2)cc1`, the fold change is 0.951 (inactive) in assay [1] (setting [4]) and 1.22 in assay [1] (setting [5]). For the same compound, the cell count stood at 8710 in assay [1] (setting [6]) and 9150 in assay [1] (setting [7]). Besides, the z-score was -0.265 (inactive) in assay [2] (setting [8]), 0.251 in assay [2] (setting [9]) and 0.18 (inactive) in assay [3].

As for `Cc1nn(C)cc1-c1ccnc(N2CCCN(c3ccccc3)CC2)n1`, the fold change in assay [1] (setting [4]) is 0.823 (inactive); in assay [1] (setting [5]), 0.527. Also, the cell count in assay [1] (setting [6]) was 5610; in assay [1] (setting [7]) it was 6820. In addition, the z-score is -1.06 in assay [2] (setting [8]), 3.98 in assay [2] (setting [9]) and 2.46 (active) in assay [3].

`c1cc(-c2nc(Cc3ccsc3)no2)c2nccnc2c1`: the fold change was 0.89 (inactive) in assay [1] (setting [4]) and 0.787 in assay [1] (setting [5]). Also, the cell count worked out at 8210 in assay [1] (setting [6]) and 9220 in assay [1] (setting [7]). In addition, the z-score in assay [2] (setting [8]) is -0.0904 (inactive); in assay [2] (setting [9]), 1.15; in assay [3], 0.105 (inactive).
